Screening results as filed in PubChem.
LASV entry inh: qHTS for Inhibitors of binding or entry into cells for Lassa Virus. Lassa virus pseudotype entry inhibition, cell reporter. Potency, µM (highest dose often 37.9 µM), for inactives: at the highest dose activity change, negative = inhibition, usual class: inhibitors. 300,000 compounds, 1.2% hits. AID 540256, 2011; calls by dose curve; tested in HEK293 cells; further: potency means the concentration at half of the fitted maximal effect; on the % scale 0 is the no-effect control and ±100 the full control effect; nearly all actives have a fitted effect of over 50% in size
Cycloheximide cs: Cycloheximide Counterscreen for Small Molecule Inhibitors of Shiga Toxin; cell reporter, cycloheximide protein synthesis inhibition counterscreen; max response, %; 300,000 compounds, 12% hits; AID 2314, 2010; in the data active means max response mostly above about 13%, no sharp cut-off; inactive means mostly below about 14%; further: read at 38.3 µM for the half of the compounds with a filed dose; 0% is about no effect
HCV inhibitor: qHTS Assay for Inhibitors of Hepatitis C Virus (HCV). Huh7.5.1 HCVcc-Cre infection, luciferase reporter, 44 h. Potency, µM (titrated, usually from 41.8 µM), for inactives: top-dose activity change, negative = inhibition, actives largely listed as inhibitors. 340,000 compounds, 3.4% hits; active means well fitted inhibition curve with a large enough effect; inconclusive means small, poorly fitted or top-dose-only effect, or another doubt; inactive means no such curve, though single readings can be large or run the other way; further: potency means the concentration at half of the fitted maximal effect; on the % scale 0 is the no-effect control and ±100 the full control effect
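A cell-based infection assay in which seeded cells (1,000 per well) receive test compound after 4 h, are inoculated with HCVcc-Cre at approximately 0.5 moi, and are incubated 44 h before luminescence detection.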
Marburg entry inh: qHTS for inhibitors of binding or entry into cells for Marburg Virus. Marburg virus pseudotyped entry inhibition, cell reporter. AID 540276, 2011. 300,000 compounds, 1.8% hits. Potency, µM (titrated, usually from 37.8 µM), for the others: at the top dose activity change, negative = inhibition, actives largely listed as inhibitors; calls by dose curve; tested in HEK293 cells; further: potency means the concentration at half of the fitted maximal effect; on the % scale 0 is the no-effect control and ±100 the full control effect
Shiga inhibitor: A qHTS for Small Molecule Inhibitors of Shiga Toxin; Vero cells, Shiga toxin protein synthesis inhibition reporter; inhibition, % at 38.7 µM; 290,000 compounds, 9.2% hits; AID 2315, 2010; in the data active means inhibition mostly above about 28%, no sharp cut-off; inactive means mostly below about 43%; further: 0% is about no effect
FMDV antiviral: High Throughput Screening for Foot and Mouth Disease Virus Antivirals | Potency, µM (series often up to 57.9 µM), for inactives: top-dose activity change, negative = inhibition, hits mostly inhibitors | 410,000 compounds, 1.2% hits | FMDV antiviral cell-based qHTS; calls by dose curve; tested in HEK293T cells; further: read-out not given here; potency means the concentration at half of the fitted maximal effect; on the % scale 0 is the no-effect control and ±100 the full control effect; nearly all actives have a fitted effect of over 45% in size
* marks the source's active call; other numbers are inactive results; ? = inconclusive; · = no result given; + = active, no number; ! = not active in a repeat; [ ] = remark or other dose. This is a sample that favours compounds with a hit; in the whole collection about 13% have one here.

SMILES | LASV entry inh | Cycloheximide cs | HCV inhibitor | Marburg entry inh | Shiga inhibitor | FMDV antiviral
CCCCCCOc1ccc(/C=C/C(=O)N2CCOCC2)cc1OC | · | -2.8 | -6.0% | · | -5.4 | 3.0%
CCOc1ccc(OCc2cccc(C(=O)O)c2)cc1 | ? | 17.7* | 0.1% | ? | 40.5 | 0.891µM*
O=C(c1ccc2c(c1)N(Cc1ccc(Cl)cc1)C(=O)c1ccccc1S2(=O)=O)N1CCN(c2ccccn2)CC1 | 1.9%[46.1 µM] | · | · | -5.3%[46.1 µM] | · | -24.4%
CC(C)c1ccccc1NC(=O)c1cnccn1 | 24.2% | 4.0 | 20.9% | 20.4% | 16.6 | 10.7%
CCC1Nc2ncnc(N3CCN(c4ccccc4)CC3)c2N(Cc2ccc(C)cc2)C1=O (centres undefined) | · | · | 2.82µM* | · | · | -13.8%
Cc1ccc2cc(C#N)c(N3CCN(C(=O)c4cccs4)CC3)nc2c1 | ? | -1.8 | ? | ? | · | 31.6µM*
COc1ccccc1/C=N/NC(=O)c1ccccc1Cl | 4.9% | 15.3 | -4.8% | 6.8%[46.1 µM] | 3.1 | 29.2%
CCCC(=O)Nc1ccc(NC(=O)C2CC2)cn1 | 26.2% | 26.3* | 1.5% | -3.3% | 17.2 | 32.5%
Cc1ccc(S(=O)(=O)c2nc(S(C)(=O)=O)sc2NCC2CCCO2)cc1 (centres undefined) | -8.1% | -3.4 | 2.8% | 17.3% | -8.8 | -8.6%
Cc1[nH]nc(Nc2ccccc2)c1[N+](=O)[O-] | ? | 31.5* | 2.1% | 13.3% | 52.9 | 23.6%
CC(C)=CCOc1ccc(/C=C/C(=O)c2ccc(OCC=C(C)C)cc2OCC(=O)O)cc1 | · | 6.9 | · | · | 21.3 | ·
CC1CCC(NC(=O)Cn2c3c(c(-c4ccccc4Cl)cc2=O)CCC3)CC1 (centres undefined) | · | 1.0 | 11.2µM* | · | 13.9 | ?
CCOc1ccccc1NC(=O)C(c1ccccc1)N1CCN(CC(=O)N2CCOCC2)CC1 (centres undefined) | · | · | 8.0% | · | · | -14.8%
COc1ccc2nc(SCC(=O)NCc3ccc4c(c3)OCO4)[nH]c2c1 | 1.6% | 1.0 | 5.7% | -12.3% | 22.1 | -16.0%
CC(NC(=O)/C=C/c1ccc(Br)cc1)c1ccccc1 (centres undefined) | 14.6µM* | 1.0 | -21.3% | ? | -13.4 | -17.5%
COc1ccc(CCNC(=O)c2ccc3c(c2)N(Cc2ccc(F)cc2)C(=O)c2ccccc2S3(=O)=O)cc1OC | -27.4%[46.1 µM] | · | · | 10µM* | · | -0.9%
O=C(Nc1ccc(N2CCN(C(=O)c3ccco3)CC2)cc1)c1ccc2c(c1)OCO2 | -14.6% | -1.0 | -1.8% | ? | -4.4 | -12.8%
COc1cccc2c(=O)n(CC(=O)NC3CCCCC3)ccc12 | · | 9.8* | ? | · | 4.9 | 4.5%
O=C(/C=C/c1ccc(OCCCF)cc1)N1CCOCC1 | · | 29.8* | -6.2% | · | 65.8* | 57.5%
COc1ccc(-n2c(/C=C/c3ccc(O)c(OC)c3)nc3ccccc3c2=O)cc1 | · | 7.5 | 11.2µM* | · | -1.0 | -21.6%
O=C(/C=C/c1ccccc1Cl)N1CCOCC1 | · | 18.6* | 1.7% | · | 1.9 | 20.5%
COc1ccc(/C=N/n2cnn(Cc3ccccc3Cl)c2=S)cc1OC | ? | 12.5 | -23.8% | ? | 61.2 | -8.7%
C=CCCC(=O)Nc1ccc(Br)cn1 | ? | 27.5 | -18.6% | ? | 30.8 | 11.9%
CCOc1ccc(-c2nnc(Nc3ccc(OC)c(C(=O)N4CCCCC4)c3)c3ccccc23)cc1 | · | -3.3 | 14.1µM* | 3.0% | -4.6 | -10.7%
CCCCC(=O)Nc1ccc(Br)cn1 | 21.0% | 21.9* | -12.2% | 13.8% | 60.5 | 31.8%
SMILES | LASV entry inh | Cycloheximide cs | HCV inhibitor | Marburg entry inh | Shiga inhibitor | FMDV antiviral
CC(=NC1CC1)c1c(-c2ccccc2)[nH]n(-c2nc3ccccc3s2)c1=O | -0.1% | 22.8 | ? | ? | 36.2 | -10.2%
Cc1ccc(-n2nnnc2SCC(=O)Nc2ccc3c(c2)COC3=O)cc1C | -3.1% | 16.5* | ? | -3.4%[46.1 µM] | -3.5 | 22.3%
Cc1ccccc1/C=C/C(=O)N1CCOCC1 | 14.5%[46.1 µM] | 30.8* | 5.2% | 0.5%[46.1 µM] | 66.3* | 9.1%
Cc1ccc(C2C(C(=O)c3ccco3)=C(O)C(=O)N2c2nnc(C)s2)cc1 (centres undefined) | 11.5% | 0.5 | -8.8% | 12.9% | 16.9 | 7.1%
COc1cccc2c(=O)n(CC(=O)Nc3ccccc3F)ccc12 | · | 27.0* | 6.3% | · | 22.7* | ?
CS(=O)(=O)Cc1nc2ccccc2oc1=O | ? | -3.0 | -19.5% | -28.0%[46.1 µM] | 29.8 | -0.9%
COc1cccc2c(=O)n(CC(=O)Nc3ccc(F)cc3)ccc12 | · | 5.2 | -5.3% | · | -5.6 | -1.3%
CCN(CC)CCNC(=O)CN1C(=O)COc2ccc(S(=O)(=O)N3CCOCC3)cc21 | 11.3%[46.1 µM] | -2.5 | -4.8% | 0.8%[46.1 µM] | -7.6 | 0.7%
O=C(/C=C/c1cccc2ccccc12)c1ccncc1 | ? | 2.0 | 15.8µM* | ? | -7.4 | 14.1µM*
O=C(N/N=C/c1ccccc1C(=O)O)c1ccccc1Br | 21.4% | 7.3 | 19.9% | 4.6%[46.1 µM] | 38.5 | 23.7%
C=CCc1cccc(/C=N/NC(=O)C(C)Nc2ccc(C)cc2)c1O (centres undefined) | ? | -5.2 | 10µM* | ? | 17.0 | ?
O=C(/C=C/c1cccc2ccccc12)N1CCOCC1 | -1.6% | 32.3* | -4.9% | 26.7%[46.1 µM] | 85.6* | 41.7%
CCN1CCN(C(=O)NC2CCCCC2)CC1 | · | 5.6 | 13.5% | · | -13.5 | -14.3%
COc1ccccc1/C=C/C(=O)N1CCOCC1 | ? | -1.1 | 4.4% | 2.7% | -3.6 | 1.3%
CC(=NC1CCCC1)c1c(C)[nH]n(-c2nc3ccccc3s2)c1=O | ? | 40.4* | -11.7% | ? | 75.2* | -15.7%
CCC1(c2ccc(Cl)cc2)NC(=S)N(c2ccc(C)c(C)c2)N1 (centres undefined) | · | -3.1 | 7.6% | · | 10.9 | 7.0%
COc1ccc(C(=O)Cc2ccc3c(c2)OCO3)c(O)c1 | ? | 101.1* | 2.7% | ? | + | 18.3%
O=C(c1ccc2c(c1)N(Cc1cccc(Cl)c1)C(=O)c1ccccc1S2(=O)=O)N1CCN(c2ccccn2)CC1 | · | -3.6 | 14.1µM* | · | 18.6 | -6.0%
COc1ccc(CC(=O)c2ccc(O)cc2O)cc1 | · | 49.4* | 1.9% | · | 59.0* | 39.3%
COC(=O)C1=C(c2ccccc2OCc2ccccc2)C[C@@H]2CC[C@H]1N2C(=O)NCc1ccc(OC)c(OC)c1 | · | · | ? | · | · | 0.0%
Cc1ccc2nsnc2c1S(=O)(=O)N1CCN(Cc2ccc3c(c2)OCO3)CC1 | -2.4% | -0.3 | 22.4µM*! | -1.9% | -7.9 | ·
Cc1ccc(C(=O)Cc2ccccc2)c(O)c1 | 16.8%[46.1 µM] | · | -12.8% | 29.3%[46.1 µM] | · | 39.5%
